Screening data deposited in PubChem by several laboratories.
An excerpt weighted towards active compounds, which were near 1.5% of everything screened.
PriA SSB inh = K. pneumoniae PriA-SSBct interaction inhibition. AlphaScreen SSBct-PriA binding, biotinylated peptide. inhibition, % at 33 µM. actives 0.6% (n = 430,000); in the data active = inhibition mostly above about 37%, no sharp cut-off; inactive = mostly below about 20%;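 note: plate controls were negative control peptide for no effect and reference peptide for full effect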
ugtP null kill = compounds lethal to S. aureus RN4220 ugtP deletion mutant | OD600 growth, 16 h | growth inhibition, % (no concentration beside the values) | actives 0.54% (n = 330,000) | AID 1259309; in the data active = growth inhibition above about 68%;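 note: plate controls were untreated wells for no effect and antibiotic for full effect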
RN4220 kill = S. aureus RN4220 growth inhibition; OD600, 16 h; inhibition, % (test concentration not listed); actives 0.33% (n = 330,000); AID 1259311; in the data active = inhibition above about 85%;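 note: plate controls were untreated cells for no effect and reference antibiotic for full effect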
VHR inh abs = DUSP3 (human) phosphatase inhibition; recombinant VHR phosphatase, pNPP absorbance; inhibition, % at 13.3 µM; actives 0.52% (n = 290,000); AID 1654; in the data active = inhibition above about 50%
Target sequence (P51452 whole entry, looked up): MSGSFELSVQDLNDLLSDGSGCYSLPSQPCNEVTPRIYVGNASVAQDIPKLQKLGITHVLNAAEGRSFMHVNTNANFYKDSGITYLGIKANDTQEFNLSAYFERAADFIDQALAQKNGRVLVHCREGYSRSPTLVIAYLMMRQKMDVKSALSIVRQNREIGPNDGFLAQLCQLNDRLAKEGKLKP
CCHF vOTU inh = CCHFV vOTU protease inhibition | actives 0.55% (n = 370,000) | Pep-AMC fluorescence | AID 651958 | inhibition, % at 11.5 µM; in the data active = inhibition above about 30%; note: 0% = vehicle wells with enzyme and 100% = no enzyme wells
Active calls of the source: *; i = inactive; nt = no result shown.

SMILES	PriA SSB inh	ugtP null kill	RN4220 kill	VHR inh abs	CCHF vOTU inh
O=C(c1cccs1)N1N=C(c2ccccc2)CC1c1ccc2nccnc2c1 (centres undefined)	37*	nt	nt	nt	nt
O=C(Oc1cc(=O)oc2c1c(=O)n1c3c(cccc23)CC1)c1ccccc1	2	82*	34	28	-11
O=C(CC(Sc1ccc(Br)cc1)C(=O)O)c1ccc(F)cc1 (centres undefined)	-19	92*	43	18	8
Cc1ccc(-c2nc3cnccn3c2Nc2ccc3c(c2)OCO3)cc1	38*	-13	-13	-16	-1
Cc1noc(C2CCN(C(=O)CCCc3ccccc3)CC2)n1	5	nt	nt	nt	nt
Cc1ccc(Nc2c(-c3ccc(N4CCOCC4)cc3)nc3ncccn23)cc1	97*	-2	7	-7	9
COc1ccc(S(=O)(=O)Nc2ccccc2C(=O)N2CCN(c3ccccc3)CC2)cc1	-13	nt	nt	nt	nt
CN(C)S(=O)(=O)c1ccc2c3c(cccc13)C(=O)N2C(=O)C1CCCCC1	7	nt	nt	nt	nt
COc1ccc(-c2cc(-c3ccc(Cl)cc3)nc3sc(C(=O)N4CCOCC4)c(N)c23)cc1	-2	nt	nt	nt	nt
C=CCc1c(C)nc2c(-c3ccccc3)cnn2c1NCCc1ccc(OC)c(OC)c1	36*	nt	nt	nt	nt
C=CCn1c(SCC(=O)N2CCOCC2)nc2sc(C)c(C)c2c1=O	3	7	2	51*	4
N#C/C(=C\c1ccco1)C(=O)NCC1CCCO1 (centres undefined)	-5	15	3	-10	36*
C=CCn1c(SCC(=O)N2CCOCC2)nc2sc3c(c2c1=O)CCCC3	-6	4	3	6	15
O=[N+]([O-])c1ccc(N2CCCC2)cc1N1CCOCC1	57	nt	nt	nt	nt
COc1ccccc1NC(=O)C1=C(C)Nc2nc(-c3cccs3)nn2C1c1cccc(O)c1 (centres undefined)	-11	nt	nt	19	4
COc1cccc(COc2cn(C)c(C(=O)N3CCN(c4ccccc4F)CC3)cc2=O)c1	-9	nt	nt	nt	nt
COc1ccccc1CNC(=O)C(=O)Nc1cccc(N2CCCCC2=O)c1	10	nt	nt	nt	nt
Cc1nc(OCC(=O)Nc2nc3ccccc3[nH]2)cc(-n2cccn2)n1	-12	nt	nt	nt	nt
Cc1ccc(COc2ccc(Br)cc2C=NO)cc1	-5	100*	-9	nt	nt
COCCCn1[nH]c2c3c(ccc2c1=O)C(=O)c1ccccc1C3=O	-2	84*	86*	19	3
Cc1ccc(OCc2nc(-c3ccccn3)no2)cc1	-7	7	2	-2	-13
Cc1ccc(NC2CCCN(C(=O)CN3C(=O)CSC3=O)C2)cc1C (centres undefined)	2	0	0	53*	20
CN1CCN(c2c(F)cc3c(=O)c(C(=O)O)cn4c3c2SCC4)CC1	-3	99*	99*	27	-52
Cc1ccc(-n2nnnc2C(Cl)c2nnnn2-c2ccc(C)cc2)cc1	1	99*	97*	25	0
Nc1ccc2nc(-c3ccccc3)[nH]c2c1	16	-1	2	5	-319
SMILES	PriA SSB inh	ugtP null kill	RN4220 kill	VHR inh abs	CCHF vOTU inh
COC(=O)C1=C(C)N(c2ccc(Cl)cc2)/C(=C/c2ccc(O)cc2)C1=O	-12	-3	48	18	4
NC(N)=NN=Cc1ccc(OCc2ccc(Cl)cc2)cc1	18	100*	100*	nt	nt
O=C(c1cnc2ccccc2n1)N1CCN(CCn2ccnc2-c2ccccc2)CC1	-17	nt	nt	nt	nt
C[CH2][Hg][S]c1ccccc1C(=O)O	i	98*	100*	nt	-1
CC(=O)Nc1nc(-c2ccc(C#N)cc2)cs1	3	nt	nt	nt	nt
O=C(Nc1ccc(NC(=O)C2CCCCC2)nc1)c1ccco1	-13	12	-2	14	-8
CCc1cccc2sc(NC(=O)c3ccc(S(C)(=O)=O)cc3)nc12	4	nt	nt	nt	nt
CC(C)(Oc1ccc(Cl)cc1)C(=O)NCCNc1ccc(Nc2ccccn2)nn1	31*	nt	nt	nt	nt
Cc1noc(C)c1C(=O)Nc1cccc2ncccc12	-14	7	-2	53*	9
CC1CCCN(c2ccc(C(=O)Nc3ccc4c(c3)OCO4)cc2[N+](=O)[O-])C1 (centres undefined)	10	-13	-1	-2	9
O=S(=O)(c1ccc2ccccc2c1)N1CCOCC1	3	8	-1	22	2
N#CC(=NNc1cccc(C(F)(F)F)c1)C(=O)c1ccsc1	1	97*	100*	nt	nt
O=C(NCc1ccc2c(c1)OCO2)C12CN(Cc3ccccc3)CC1C(c1cccc([N+](=O)[O-])c1)=NO2 (centres undefined)	43*	3	1	4	-1
CN(C)CCCN(C(=O)c1ccc(S(=O)(=O)N2CCc3ccccc32)cc1)c1nc2c(Cl)cccc2s1	46*	-28	1	-6	4
Cc1nc(-c2ccccn2)cc(=O)n1CC(=O)Nc1ccc(F)cc1Cl	-13	nt	nt	nt	nt
CCOC(=O)CSc1nc(C(C)C)nc2sc(C)c(C)c12	-8	89*	10	16	1
CCCn1c(=O)c(C(=O)NCCc2ccccc2)c(O)c2ccccc21	-2	1	2	54*	-1
O=C(c1cc(-c2ccco2)on1)N(Cc1ccoc1)Cc1cccs1	-2	nt	nt	nt	nt
COc1cc(OC)c(NC(=O)c2cc(-c3cc[nH]c3)n[nH]2)cc1Cl	29*	nt	nt	nt	nt
COc1cccc(NC(=O)NCCn2ccnc2-c2ccccn2)c1	-3	nt	nt	nt	nt
c1ccc2c[n+](CCCCCCCCCC[n+]3ccc4ccccc4c3)ccc2c1	nt	nt	nt	nt	2
CCCCCCC[N+](CC)(CC)CCCCc1ccc(Cl)cc1	-7	100*	95*	nt	15
CC(C)c1ccc(/C=C2\SC(=S)N(CCC(=O)NC3C=CS(=O)(=O)C3)C2=O)cc1 (centres undefined)	-2	nt	nt	nt	nt
O=C1c2cccc3c(N4CCOCC4)c([N+](=O)[O-])cc(c23)C(=O)N1c1cccc2ccccc12	-13	97*	95*	-4	3
CSc1ccccc1OCc1cc(C(=O)N2CCc3[nH]cnc3C2c2ccccn2)no1 (centres undefined)	52*	10	2	30	9
CN(C)S(=O)(=O)c1ccc(Cl)c(C(=O)Nc2ccccc2[N+](=O)[O-])c1	14	-4	3	-4	-9
COc1ccc2nc(-c3cccc(NS(=O)(=O)c4ccc5c(c4)OCCO5)c3)cn2n1	4	nt	nt	nt	nt
COc1ccc(CCNC(=O)CC(C)S(=O)(=O)c2ccc3c(c2)NC(=O)CO3)cc1OC (centres undefined)	-1	5	3	59*	10
Cc1cc(C)c2sc(N(CCCN(C)C)C(=O)c3ccc(S(=O)(=O)N(C)Cc4ccccc4)cc3)nc2c1	49*	-17	1	nt	0
O=C(NCc1ccc2c(c1)OCO2)c1ccc(Br)cc1	-3	3	0	26	-7
